This passage reports max dye-equivalent concentration results from PubChem BioAssay AID590 (National Center for Advancing Translational Sciences (NCATS), 2007).

Each structure is given as a SMILES string. Several values for one entry are separate records, joined by “and”; a condition that tells them apart may be missing. Equal values may be shown once. About 6,500 (11%) of roughly 59,000 compounds were called active. Not shown: some 15% with an inconclusive outcome. Rule as the data show it: active = max dye-equivalent concentration above about 10 nM; inconclusive = mostly about 1.1 nM to 9.6 nM; inactive = weaker than that. Many of the other results were omitted from the sample, so actives are more common in it than they were.

The experiment in a line: qHTS Assay for Spectroscopic Profiling in A350 Spectral Region. The settings on record: Compound autofluorescence, 340/450 nm, Alexa 350 dye-equivalents; active compounds read high. (qHTS replaces the single test concentration by a dilution series.)
As to `Cc1ccccc1CN1CCN(C(=O)c2cccc(F)c2)CC1`, the max dye-equivalent concentration result is “inactive”.

As for `O=S(=O)(O)CCN1CCOCC1`, the max dye-equivalent concentration result was “inactive”.

For the compound `COc1ccc(-n2ncc3c(N4CCCc5ccccc54)ncnc32)cc1`, the max dye-equivalent concentration was 2.5e-08 M (active).

`CCCc1[nH]nc2c1C(c1c(C)nn(-c3ccccc3)c1Cl)C(C#N)=C(N)O2` (stereo not given): the max dye-equivalent concentration result is “inactive”.

Regarding `N#C/C(=C1\CCCN1)c1nc(-c2ccccc2)cs1`, the max dye-equivalent concentration result is “inactive”.

Take `CC(C(=O)N1CCOCC1)N1c2cccc3cccc(c23)S1(=O)=O` (stereo not given): the max dye-equivalent concentration was 8e-08 M (active).

Regarding `CN(C(=O)c1ccno1)c1nnc(-c2cccnc2)s1`, the max dye-equivalent concentration entry is “inactive”.

For `COc1cccc(Cn2c(=O)c(-c3ccccc3)nc3cnc(OC)nc32)c1`, the max dye-equivalent concentration result was “inactive”.

As to `c1coc(CNc2ncnc3ccccc23)c1`, the max dye-equivalent concentration entry is “inactive”.

In the case of `O=C(CCCn1c(=O)oc2ccccc21)Nc1cccnc1`, the max dye-equivalent concentration entry was “inactive”.

Consider `CCCC[C@H]1C(=O)N(c2ccccc2)N(c2ccc(O)cc2)C1=O`, for which the max dye-equivalent concentration result is “inactive”.

Consider `CCOC(=O)C1CCN(C(=O)c2oc3ccc(S(=O)(=O)N4CCCCCC4)cc3c2C)CC1`, for which the max dye-equivalent concentration entry was “inactive”.

Consider `CCCCC(=O)Nc1cc(C)c2c(=O)oc3ccccc3c2n1`, for which the max dye-equivalent concentration entry is “inactive”.

In the case of `Cc1ccc2c(c1)sc1ncc(NC(=O)c3ccccc3)c(=O)n12`, the max dye-equivalent concentration is 6.5e-08 M (active).

`O=C(CSc1nc2ccccc2[nH]1)c1cccs1`: the max dye-equivalent concentration result was “inactive”.

For the compound `COc1cccc(NC(=O)c2ccccc2SC)c1`, the max dye-equivalent concentration entry was “inactive”.

For `CCSc1nc2c(c(=O)[nH]1)C(c1cccnc1)C(C(=O)OC(C)C)=C(C)N2` (stereo not given), the max dye-equivalent concentration is 1.2e-08 M (active).

`CCNc1nc(SCCOc2ccccc2)nc(N(C)C)n1`: the max dye-equivalent concentration entry is “inactive”.

In the case of `O=S(=O)(Nc1ccccn1)c1ccc(Oc2ccccc2)cc1`, the max dye-equivalent concentration result is “inactive”.

As to `O=C(Nc1ccncc1)c1c(F)cccc1F`, the max dye-equivalent concentration result is “inactive”.

`CCOC(=O)c1c(CN2CCOCC2)n(-c2ccccc2)c2ccc(O)cc12`: the max dye-equivalent concentration result is “inactive”.

With `Cc1cnc(NC(=O)CSc2nnc(-c3ccccc3)n2Cc2ccccc2)s1`, the max dye-equivalent concentration entry was “inactive”.

As to `COc1ccc(N(CC(=O)NC(C)(C)C)C(=O)c2ccco2)cc1`, the max dye-equivalent concentration result is “inactive”.

Turning to `C[C@H](NC(=O)OC(C)(C)C)c1nnc(SCC(N)=O)o1`, the max dye-equivalent concentration entry is “inactive”.

Regarding `COc1c(C)c2c(c(O)c1C/C=C(\C)CCC(=O)O)C(=O)OC2`, the max dye-equivalent concentration is 6e-08 M (active) and 1.6e-08 M (active).

For the compound `CC(=NC1CCN(Cc2ccccc2)CC1)c1c(O)[nH]c(=O)[nH]c1=O`, the max dye-equivalent concentration entry was “inactive”.

As to `Cn1c(CNc2nc(-c3ccccc3)cs2)nnc1SCC(=O)c1ccccc1`, the max dye-equivalent concentration entry is “inactive”.

Consider `CCOC(=O)c1ccc(CS(=O)c2ccc(Cl)cc2)o1` (stereo not given), for which the max dye-equivalent concentration entry was “inactive”.

Consider `Cc1ccc(-c2csc3nnc(SCC(=O)NCc4ccco4)n23)cc1`, for which the max dye-equivalent concentration result was “inactive”.

For the compound `CCC(c1nnnn1Cc1ccco1)N(CCc1ccccc1)Cc1cc2ccc(OC)cc2[nH]c1=O` (stereo not given), the max dye-equivalent concentration entry was “inactive”.

As for `CC(C[N+](C)(C)C)OC(N)=O` (stereo not given), the max dye-equivalent concentration result was “inactive”.

On to `Cc1nnc2sc(-c3ccco3)nn12`, for which the max dye-equivalent concentration result was “inactive”.

For `NCC(=O)[C@@H](O)[C@H](O)[C@H](O)CO`, the max dye-equivalent concentration entry was “inactive”.

For the compound `Cc1ccc(C)n1C(Cc1ccccc1)C(=O)O` (stereo not given), the max dye-equivalent concentration is 1.3e-08 M (active).

As to `Cc1cccc(-n2ncc3c(N4CCc5ccccc54)ncnc32)c1`, the max dye-equivalent concentration was 1.5e-08 M (active).

As to `O=C(CSc1nnc(-c2cccnc2)n1Cc1ccco1)c1ccc(Cl)cc1`, the max dye-equivalent concentration result was “inactive”.

For the compound `CCOC(=O)N1CCN(C(=O)c2n[nH]c(=O)c3ccccc23)CC1`, the max dye-equivalent concentration entry was “inactive”.

For the compound `COc1ccc(N2C(=O)CCC(C(=O)N(C)C3CCCCC3)C2c2ccc(OC)c(OC)c2)cc1` (stereo not given), the max dye-equivalent concentration result is “inactive”.

`Cc1cc(C)nc(NC(=O)C(C)N2C(=O)c3ccccc3C2=O)n1` (stereo not given): the max dye-equivalent concentration entry is “inactive”.

As to `CCN(CC)P(=O)(/C(Cl)=C\Nc1c(C)n(C)n(-c2ccccc2)c1=O)N(CC)CC`, the max dye-equivalent concentration result was “inactive”.
